# Many of the other results were omitted from the sample, so hits are more common in it than they were.
# ROC1-CUL1 inh: inhibitors of human ROC1-CUL1 ubiquitin ligase activity; E3 ubiquitin-protein ligase RBX1 (Homo sapiens) + Cullin-1 (Homo sapiens), P62877+Q13616; in vitro K48 di-Ub FRET, acceptor:donor ratio, 45 min; inhibition, % at 10 µM; actives 0.6% (n = 140,000); in the data active = inhibition above about 25%
# Target sequence (P62877 whole entry, looked up): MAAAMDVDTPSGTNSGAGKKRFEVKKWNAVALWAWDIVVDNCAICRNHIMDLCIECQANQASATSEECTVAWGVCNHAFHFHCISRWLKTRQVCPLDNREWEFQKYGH
# Target sequence (Q13616 whole entry, looked up): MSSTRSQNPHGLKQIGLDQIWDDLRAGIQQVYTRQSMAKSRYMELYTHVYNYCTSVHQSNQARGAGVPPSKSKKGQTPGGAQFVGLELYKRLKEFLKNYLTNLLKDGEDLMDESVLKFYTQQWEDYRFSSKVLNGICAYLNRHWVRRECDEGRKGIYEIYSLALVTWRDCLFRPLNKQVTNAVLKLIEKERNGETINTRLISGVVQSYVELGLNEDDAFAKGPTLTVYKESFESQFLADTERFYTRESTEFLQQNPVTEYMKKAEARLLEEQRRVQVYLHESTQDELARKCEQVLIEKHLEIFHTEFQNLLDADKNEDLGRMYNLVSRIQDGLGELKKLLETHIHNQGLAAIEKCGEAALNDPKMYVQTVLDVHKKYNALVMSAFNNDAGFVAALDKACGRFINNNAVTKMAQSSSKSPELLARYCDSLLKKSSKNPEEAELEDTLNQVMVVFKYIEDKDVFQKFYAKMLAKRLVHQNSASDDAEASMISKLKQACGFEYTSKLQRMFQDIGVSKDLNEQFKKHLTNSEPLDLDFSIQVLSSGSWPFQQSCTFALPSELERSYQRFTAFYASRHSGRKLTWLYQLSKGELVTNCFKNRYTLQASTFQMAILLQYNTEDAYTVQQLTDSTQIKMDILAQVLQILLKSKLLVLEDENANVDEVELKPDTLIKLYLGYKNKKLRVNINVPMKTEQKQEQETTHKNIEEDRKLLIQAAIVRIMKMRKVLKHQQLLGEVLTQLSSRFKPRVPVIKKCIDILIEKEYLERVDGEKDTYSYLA
# Starred values were filed as active, the others as inactive.
SMILES,ROC1-CUL1 inh
Cc1ccc(C(=O)Nc2sc3c(c2C(=O)O)CCCC3)cc1,47*
COc1cc(/C=N/NC(=O)CSc2nnc(-c3ccc(C)cc3)n2C)ccc1O,27*
CCc1ccc(N2C(=O)/C(=C/c3cccn3C(C)(C)C)C(=O)NC2=S)cc1,1
COC(=O)c1cc(NC(=O)Cc2cccs2)ccc1O,-6
O=C(CC1(c2ccc(-c3ccccc3)cc2)CC(=O)N(C2CC2)C1=O)N1CC[C@@H]2CCCC[C@H]2C1 (stereo partly specified),-2
O=C(Oc1ccccc1C(=O)Oc1ccccc1)c1ccccc1,2
CCCCOc1cc(-c2ccc(-c3cccs3)s2)c(OCCCC)cc1-c1ccc(-c2cccs2)s1,1
O=C1S/C(=C\c2ccc(Sc3ccccc3)o2)C(=O)N1c1ccc(Cl)cc1,-4
Nc1cc(C(F)(F)F)ccc1Sc1ccccc1C(=O)O,7
O=C(O)/C=C\C(=O)Nc1ccccc1C(=O)Nc1cccc(Cl)c1,0
CCC1CCc2nc3sc(C(=O)NC(C)C45CC6CC(CC(C6)C4)C5)c(N)c3cc2C1 (stereo unspecified),-5
COc1ccc(C(C2C(=O)C=C(C)OC2=O)C2C(=O)C=C(C)OC2=O)cc1 (stereo unspecified),0
CCc1ccc(N2NC(=O)/C(=C/c3cccc(OC(C)=O)c3)C2=O)cc1,11
CN(C)c1ccc(CN2CCOc3ccc(C(C)(O)COc4ccccc4)cc3C2)cc1 (stereo unspecified),4
O=C(O)COc1ccc(Br)cc1Cl,-3
Cc1cc(C)cc(N2C(=O)NC(=O)/C(=C\c3ccc(Br)o3)C2=O)c1,94*
O=C1CC(CSCc2ccc(Cl)cc2)=NC(=O)N1,5
Nc1c(C(=O)Nc2ccccc2F)sc2nc3c(cc12)CCCCC3,2
Cc1cc(C)cc(N2C(=O)/C(=C/c3cn(CC(=O)N4CCC(C)CC4)c4ccccc34)C(=O)NC2=S)c1,-6
COc1ccc(COC(=O)C2C(C)=NC(=O)CC2c2cccc(Cl)c2Cl)cc1 (stereo unspecified),1
CCc1cccc2c(/C=C3/C(=O)NC(=S)N(CC)C3=O)cn(CCOc3ccccc3Cl)c12,-2
COc1cccc2cc(C(=O)N3CCCC3)c(=O)oc12,6
COc1ccc(C2C(C#N)C(=N)SC(=N)C2C#N)cc1OC (stereo unspecified),1
COc1ccc(N2C(=O)C(Cl)(Cl)[C@H]2c2ccccc2)cc1,2
CCOc1cc(/C=C2\C(=O)N(c3cccc(C(=O)O)c3)N=C2C(F)(F)F)ccc1OCC(=O)Nc1ccccc1OC,15
SMILES,ROC1-CUL1 inh
N#Cc1ccccc1-c1ccc(/C=C2/SC(=O)NC2=O)o1,-3
CCOc1ccccc1/C=C1\SC(=Nc2ccc(C(=O)OC)cc2)N(C)C1=O,-11
O=S(=O)(Cc1ccccc1F)NCc1ccncc1,1
CCc1cccc(C)c1NS(=O)(=O)c1cc2[nH]c(=O)c(=O)[nH]c2cc1C,44*
CCOc1cc(/C=C2/C(=O)N(c3cccc(C(=O)O)c3)N=C2C)ccc1OCC(=O)Nc1ccccc1,36*
CCc1cc(C(=O)OC)c(NC(=O)c2c(C)noc2C)s1,-11
CC1CCc2[nH]c3ccccc3c2C1 (stereo unspecified),-3
CCOC(=O)c1nn(-c2ccccc2C(=O)O)c(N)c1C(N)=S,10
CCOC(=O)c1c2c(n(Cc3ccccc3)c1CNC(C)C)C(=O)C(=O)c1ccccc1-2,103*
O=C(c1ccc(Cl)s1)N1CCN(C2CCCCC2)CC1,72*
CSC1=N/C(=C\c2ccc(C(=O)O)cc2)C(=O)S1,50*
Cc1ccc(C2=NOC(=O)/C2=C\c2ccc(C)o2)cc1,49*
CCOc1ccc(S(=O)(=O)Nc2cc3c(C(=O)OC)c(COC)oc3c3ccccc23)cc1,4
CCOC(=O)c1[nH]ncc1[C@@H]1C[C@H]2CN(c3ccccc3)C(=O)[C@]23CCCN13,-9
CCOc1ccc(/C=N/NC(=O)Cn2nc(C)cc2C)cc1,-7
NCCCSc1nc2c(c(=O)n1Cc1ccccc1)C1(CCCCC1)Cc1ccccc1-2,92*
CC1=CC(=Cc2c(O)n(-c3cccc(Cl)c3Cl)c(=S)[nH]c2=O)C(C)=N1,93*
O=C(Cc1ccccc1)Nc1cc(Cl)ccc1O,-5
CN1c2ccccc2N(C)C1c1cccs1,6
CC(=O)C1C(=O)Oc2c(ccc3ccccc23)C1=O (stereo unspecified),40*
COc1cc2c(cc1OC)C1=C(C3=CCC(=O)[C@@]3(C)CC1)[C@H](C)S2,25*
O=C(/C=C/c1ccco1)Nc1scc(-c2cccs2)c1C(=O)O,28*
O=C(Cc1ccc(N2CCNC2=O)cc1)NCCN1Cc2ccccc2OC(c2ccsc2)C1 (stereo unspecified),7
Cn1c(SCCc2ccccc2)nc2c(c1=O)C1(CCCC1)Cc1ccccc1-2,-5
COc1cc(CC2=NC(=S)N(C)C2=O)c(Br)cc1OCc1ccc(Cl)cc1,18
SMILES,ROC1-CUL1 inh
CC1C(=NC(=O)CSc2nnc(Cc3ccccc3)o2)C(=O)N(c2ccccc2)N1C (stereo unspecified),-1
Cc1ccc(CN2CCC(CN(C)Cc3cnc(N)nc3)CC2)o1,-8
O=C1NN(c2ccc(Br)cc2)C(=O)/C1=C\c1ccccc1OCc1ccccc1,23
C=CCn1c(CNc2cccc3ccccc23)nnc1SCC(=O)N/N=C/c1ccc(OC)cc1OC,7
O=C(NCCc1cc(=O)[nH]cn1)c1ncccc1N1CCCCC1,-5
O=C(/C=C\c1ccco1)Nc1cccc(C(=O)Nc2cccc(O)c2)c1,-4
O=C1C2=C(CCCC2)c2nc(=O)c3ccccc3n21,3
O=C(/C=C/c1cccs1)c1ccc2c(c1)OCCO2,1
Cc1cc(C)c(S(=O)(=O)NCCc2c(C)[nH]c3c(Cl)cccc23)c(C)c1,1
O=S1(=O)NC(Cl)C2CCCCC21 (stereo unspecified),5
CC(C)(C)c1ccc(C(=O)Oc2cccc(/C=C3\C(=N)N4N=C(c5ccco5)SC4=NC3=O)c2)cc1,96*
CC(/C=C/c1ccco1)=N/NC(=O)c1ccccc1Cl,-2
O=C1C2CCCCC2C(=O)N1c1ccc(OS(=O)(=O)c2ccc(Cl)cc2)cc1 (stereo unspecified),4
Nn1c(SCc2ccc(Cl)cc2)nnc1-c1ccc(F)cc1,7
COc1ccc2c(c1)Cc1sc(NC(=O)c3cccc(Br)c3)nc1-2,-18
CC(C)CC(=O)OC1[C@@H](OC(=O)CC(C)C)[C@H](OC(=O)CC(C)C)C(O)[C@H](OC(=O)CC(C)C)[C@H]1OC(=O)CC(C)C (stereo partly specified),-7
COc1cc(/C=C2\C(=O)NN(c3ccccc3)C2=O)ccc1OCCCOc1ccccc1,5
CCc1ccc(S(=O)(=O)Nc2cc(SCC(=O)O)c(O)c3ccccc23)cc1,108*
CCN(CC)CC(=O)N1CCc2c([nH]c3ccccc23)C1c1cccc(C)n1 (stereo unspecified),1
COc1ccc(C2c3c(n[nH]c3C)OC(=N)C2C#N)cc1CSc1ccccn1 (stereo unspecified),4
CCOC(=O)c1c2c(n3ccccc13)C(=O)c1ccccc1C2=O,-1
CCOc1cc(C2C(C(=O)c3cc4ccccc4o3)C(=O)C(=O)N2c2nnc(SCc3ccccc3F)s2)ccc1O (stereo unspecified),15
CC(C)CCNC(=O)C1CCN(C(=O)c2ccc(Cl)cc2)CC1,9
CCCCc1c(C)c2ccc(OC(C)C(=O)OCC)cc2oc1=O (stereo unspecified),3
CCCCNC(=O)C1CC(=O)N(c2ccc(NC(C)=O)cc2)C1 (stereo unspecified),2
